This note sets out measurements from PubChem BioAssay (EPA / NIEHS).

Several values for one entry are separate records, joined by “and”; a condition that tells them apart may be missing. Identical values can stand only once. Records with an inconclusive call do not appear. Some structures have more than one record in an assay (separate samples or runs), and their calls can disagree. Activity calls are given as the source filed them. How the source made its calls: active means hit-call score of the fitted dose curve at least 0.9, where 1 is the maximum; inconclusive means response in the unintended direction; inactive means score below 0.9.

Assay [1] deals with chimpanzee Androgen Receptor (AR), AR (gene 747460) (UniProt O97775). The assay is described as follows: NVS_NR_cAR: NovaScreen (NVS) Nuclear Receptor Binding Assay for chimpanzee Androgen Receptor (AR) (AID 2283346).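 Further: radioligand displacement from AR measured by scintillation counting in a cell-free assay; a loss of bound radioligand signal versus DMSO counts as binding.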 In short, it runs like this: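 Cell-free competition binding with insect-cell (Sf9/Sf21) extracted chimpanzee AR; scintillation signal from lysate at 72 h. Screened in duplicate at 25 uM, then concentration-response for actives; fitting relative to DMSO.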

Assay [2] has as its target Estrogen receptor (Homo sapiens) (UniProt P03372). The assay is described as follows: OT_ER_ERaERa_1440: Odyssey Thera (OT) 24-hour HEK293T Protein-Complementation Assay for Estrogen Receptor-alpha/-alpha Homodimer (AID 2283349).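 Further: hits raise fluorescence above DMSO for agonists and antagonists alike.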 In short, it runs like this: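 HEK293T, stable ERα LBD (aa 310-547) homodimer PCA; 24 h compound exposure; mean fluorescence intensity (nuclear for agonists, nuclear plus cytoplasmic for antagonists) vs vehicle; positive fitting direction, DMSO baseline.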

Assay [3] shares this target. The assay is described as follows: OT_ER_ERaERa_0480: Odyssey Thera (OT) 8-hour HEK293T Protein-Complementation Assay for Estrogen Receptor-alpha/-alpha Homodimer (AID 2283351).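 Further: rise in fluorescence from reassembled reporter fragments on ERα LBD homodimer in nucleus or whole cell.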 A digest of the protocol:
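Measures ERα LBD (aa 310-547) homodimer complementation in stably transfected HEK293T at 8 h post-dose, with fluorescence intensity quantified on a laser scanning cytometer relative to DMSO controls.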

Assay [4] has as its target T1, Estrogen receptor (Homo sapiens) + Estrogen receptor beta (Homo sapiens) (UniProt P03372+Q92731). The assay is described as follows: OT_ER_ERaERb_1440: Odyssey Thera (OT) 24-hour HEK293T Protein-Complementation Assay for Estrogen Receptor-alpha/-beta Homodimer (AID 2283356).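 Further: heteromer of ER alpha and ER beta binding domains; hits raise reporter fluorescence and both agonists and antagonists give an increase.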 A digest of the protocol: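 24 h exposure; HEK293T PCA cells with ERα/ERβ LBD fragments; signal rise in nuclear or whole-cell fluorescence over vehicle.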

Assay [5] deals with Estrogen receptor (Homo sapiens) (UniProt P03372). The assay is described as follows: NVS_NR_hER: NovaScreen (NVS) Nuclear Receptor Binding Assay for human Estrogen Receptor (ER) (AID 2283348). A digest of the protocol:
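Cell-free MCF7-derived ER preparation, specific radioligand displaced by test compound, read by scintillation counting 18 h post-dosing. Duplicate single-point 25 uM screen, then concentration-response confirmation; DMSO baseline.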

Assay [6] addresses T1, Estrogen receptor (Homo sapiens) + Estrogen receptor beta (Homo sapiens). The assay is described as follows: OT_ER_ERaERb_0480: Odyssey Thera (OT) 8-hour HEK293T Protein-Complementation Assay for Estrogen Receptor-alpha/-beta Heterodimer (AID 2283352). In short, it runs like this: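 Human HEK293T cells were treated for 8 hours and receptor heterodimerisation was detected through reconstitution of a fluorescent reporter split between ER-alpha and ER-beta ligand-binding domains. Activity was analysed as gain of signal against DMSO.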

For assay [7], the target named is human Constitutive Androstane Receptor (CAR), NR1I3 (gene 9970) (UniProt Q14994). The assay is described as follows: NVS_NR_hCAR_Antagonist: NovaScreen (NVS) Nuclear Receptor Binding Assay for human Constitutive Androstane Receptor Antagonism (CAR) (AID 2283344). In short, it runs like this: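 Single 25 uM duplicate primary screen, with concentration-series follow-up on actives. Cell-free binding format run in antagonist mode, TR-FRET signal taken 1 h post-dose; activity is signal loss relative to DMSO.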

Assay [8] addresses Androgen Receptor/SRC-1 Co-activator, AR (gene 367) (UniProt P10275). The assay is described as follows: OT_AR_ARSRC1_0960: Odyssey Thera (OT) 16-hour HEK293T Protein-Complementation Assay for Androgen Receptor/SRC-1 Co-activator (AID 2283353).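 Further: actives raise the signal above DMSO so potency reflects increased AR and SRC-1 complex.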 A digest of the protocol: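 Sixteen-hour cell assay: Venus halves fused to AR and SRC-1 in HEK293T report binding. Images at 488/635 nm give an N/C ratio in the 488 nm channel over ≥400 cells, analysed as signal increase over DMSO.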

Assay [9] shares this target. The assay is described as follows: OT_AR_ARSRC1_0480: Odyssey Thera (OT) 8-hour HEK293T Protein-Complementation Assay for Androgen Receptor/SRC-1 Co-activator (AID 2283354).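 Further: hits raise the complementation signal above DMSO so AC50 marks enhancers.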 In short, it runs like this: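 Reconstituted split-Venus YFP signal from AR–SRC-1 interaction, read by imaging 8 h post-dose in stable HEK293T lines. The 488 nm nucleus-to-cytoplasm ratio (≥400 cells/image) was fitted upward against DMSO.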

The target in assay [10] is rat Mineralocorticoid Receptor (MR), Nr3c2 (gene 25672) (UniProt P22199). The assay is described as follows: NVS_NR_rMR: NovaScreen (NVS) Nuclear Receptor Binding Assay for rat Mineralocorticoid Receptor (MR) (AID 2283355). A digest of the protocol: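 Primary HTS ran in duplicate at a single 25 uM concentration, with concentration-series follow-up for actives. Receptor source: adrenalectomized rat brain supernatant, cell-free. Radioligand displacement read by scintillation at 24 h, relative to DMSO baseline.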
rat Mineralocorticoid Receptor (MR), Nr3c2 (gene 25672), sequence (P22199 whole entry, looked up): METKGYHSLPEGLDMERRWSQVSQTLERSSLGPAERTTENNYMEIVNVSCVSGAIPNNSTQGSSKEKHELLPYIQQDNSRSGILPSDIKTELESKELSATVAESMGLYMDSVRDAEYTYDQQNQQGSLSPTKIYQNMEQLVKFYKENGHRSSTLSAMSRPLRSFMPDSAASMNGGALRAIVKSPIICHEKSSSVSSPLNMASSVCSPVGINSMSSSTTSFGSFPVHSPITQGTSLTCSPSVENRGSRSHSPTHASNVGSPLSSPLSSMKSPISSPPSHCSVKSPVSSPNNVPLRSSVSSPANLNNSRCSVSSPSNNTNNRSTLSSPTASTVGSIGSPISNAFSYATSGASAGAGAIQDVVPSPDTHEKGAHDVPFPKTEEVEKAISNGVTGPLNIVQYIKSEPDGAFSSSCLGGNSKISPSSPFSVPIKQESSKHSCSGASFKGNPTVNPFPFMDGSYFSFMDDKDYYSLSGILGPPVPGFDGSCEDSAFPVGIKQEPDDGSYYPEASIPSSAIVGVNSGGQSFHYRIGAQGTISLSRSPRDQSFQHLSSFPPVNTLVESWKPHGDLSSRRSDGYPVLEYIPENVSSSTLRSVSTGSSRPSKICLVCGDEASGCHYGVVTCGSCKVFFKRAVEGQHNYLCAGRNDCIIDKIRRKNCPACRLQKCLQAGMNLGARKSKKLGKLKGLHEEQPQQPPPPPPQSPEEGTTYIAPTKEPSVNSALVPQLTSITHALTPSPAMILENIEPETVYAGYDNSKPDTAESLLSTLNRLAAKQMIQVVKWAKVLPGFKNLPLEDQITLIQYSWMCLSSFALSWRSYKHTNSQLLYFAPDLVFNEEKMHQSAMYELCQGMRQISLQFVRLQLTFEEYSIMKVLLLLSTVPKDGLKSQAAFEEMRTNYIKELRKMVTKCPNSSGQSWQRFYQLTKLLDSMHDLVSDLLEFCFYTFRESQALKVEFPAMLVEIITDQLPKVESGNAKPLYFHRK

Androgen Receptor/SRC-1 Co-activator, AR (gene 367), sequence (P10275 whole entry, looked up, the tested form may be a part): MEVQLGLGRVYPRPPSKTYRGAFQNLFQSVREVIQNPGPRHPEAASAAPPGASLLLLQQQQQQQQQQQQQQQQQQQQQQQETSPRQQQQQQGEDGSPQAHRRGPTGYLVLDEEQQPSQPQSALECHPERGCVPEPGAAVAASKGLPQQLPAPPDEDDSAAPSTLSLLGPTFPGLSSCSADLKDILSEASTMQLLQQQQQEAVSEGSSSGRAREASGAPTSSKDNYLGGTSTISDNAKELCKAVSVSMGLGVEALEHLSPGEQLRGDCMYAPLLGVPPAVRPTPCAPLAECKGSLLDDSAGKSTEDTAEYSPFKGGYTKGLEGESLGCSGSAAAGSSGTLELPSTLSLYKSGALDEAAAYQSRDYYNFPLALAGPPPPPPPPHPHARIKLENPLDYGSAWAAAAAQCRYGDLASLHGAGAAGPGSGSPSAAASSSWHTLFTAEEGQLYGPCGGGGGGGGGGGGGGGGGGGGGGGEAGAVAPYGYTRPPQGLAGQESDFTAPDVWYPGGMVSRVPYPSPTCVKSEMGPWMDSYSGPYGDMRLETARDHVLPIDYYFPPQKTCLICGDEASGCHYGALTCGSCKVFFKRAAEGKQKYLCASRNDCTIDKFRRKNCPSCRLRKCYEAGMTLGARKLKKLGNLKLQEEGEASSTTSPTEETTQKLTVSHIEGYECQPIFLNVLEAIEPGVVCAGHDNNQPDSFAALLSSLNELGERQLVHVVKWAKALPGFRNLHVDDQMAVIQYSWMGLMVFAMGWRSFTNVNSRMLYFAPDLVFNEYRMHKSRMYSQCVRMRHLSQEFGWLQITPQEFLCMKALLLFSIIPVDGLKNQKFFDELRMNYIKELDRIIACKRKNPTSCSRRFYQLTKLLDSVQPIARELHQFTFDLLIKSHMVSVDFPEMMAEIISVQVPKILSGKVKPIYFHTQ
chimpanzee Androgen Receptor (AR), AR (gene 747460), sequence (O97775 whole entry, looked up): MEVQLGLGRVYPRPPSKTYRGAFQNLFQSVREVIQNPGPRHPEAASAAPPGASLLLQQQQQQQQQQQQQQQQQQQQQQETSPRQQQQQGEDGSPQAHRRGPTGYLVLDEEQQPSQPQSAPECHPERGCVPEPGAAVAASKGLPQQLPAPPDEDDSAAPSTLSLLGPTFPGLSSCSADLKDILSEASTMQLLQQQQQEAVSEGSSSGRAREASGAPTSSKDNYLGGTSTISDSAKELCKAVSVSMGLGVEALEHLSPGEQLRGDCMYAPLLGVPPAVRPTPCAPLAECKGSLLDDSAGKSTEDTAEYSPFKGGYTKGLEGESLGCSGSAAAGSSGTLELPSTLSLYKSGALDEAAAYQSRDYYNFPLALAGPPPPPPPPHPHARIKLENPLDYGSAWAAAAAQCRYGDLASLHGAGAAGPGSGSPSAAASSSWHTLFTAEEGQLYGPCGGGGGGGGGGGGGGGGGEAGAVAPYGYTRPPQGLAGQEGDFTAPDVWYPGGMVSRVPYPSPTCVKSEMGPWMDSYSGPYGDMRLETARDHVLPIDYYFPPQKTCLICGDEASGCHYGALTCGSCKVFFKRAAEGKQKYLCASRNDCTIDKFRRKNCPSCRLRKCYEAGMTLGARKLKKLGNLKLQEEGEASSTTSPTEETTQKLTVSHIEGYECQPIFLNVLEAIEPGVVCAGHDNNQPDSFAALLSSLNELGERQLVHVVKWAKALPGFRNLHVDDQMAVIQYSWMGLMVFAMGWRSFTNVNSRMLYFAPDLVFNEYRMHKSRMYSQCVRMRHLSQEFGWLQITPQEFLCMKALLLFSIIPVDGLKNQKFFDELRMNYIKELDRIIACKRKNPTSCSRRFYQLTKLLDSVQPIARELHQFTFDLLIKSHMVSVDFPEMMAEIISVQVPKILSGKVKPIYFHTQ
Estrogen receptor (Homo sapiens), sequence (P03372 whole entry, looked up, the tested form may be a part): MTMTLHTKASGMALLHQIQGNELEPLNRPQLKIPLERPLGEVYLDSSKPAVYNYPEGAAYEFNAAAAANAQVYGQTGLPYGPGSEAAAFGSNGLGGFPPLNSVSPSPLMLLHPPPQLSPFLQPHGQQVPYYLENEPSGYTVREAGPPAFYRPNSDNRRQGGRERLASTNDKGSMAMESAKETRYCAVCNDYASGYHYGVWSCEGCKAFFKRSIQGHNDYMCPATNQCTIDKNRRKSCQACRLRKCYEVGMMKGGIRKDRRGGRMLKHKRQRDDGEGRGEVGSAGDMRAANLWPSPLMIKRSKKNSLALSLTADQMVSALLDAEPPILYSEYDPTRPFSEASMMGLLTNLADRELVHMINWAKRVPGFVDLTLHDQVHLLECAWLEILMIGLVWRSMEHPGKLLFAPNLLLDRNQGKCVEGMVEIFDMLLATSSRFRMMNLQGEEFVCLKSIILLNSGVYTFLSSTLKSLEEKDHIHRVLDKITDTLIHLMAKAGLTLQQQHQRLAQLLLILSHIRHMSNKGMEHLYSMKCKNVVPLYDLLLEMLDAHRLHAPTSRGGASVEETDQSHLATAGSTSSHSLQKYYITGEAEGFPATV
T1 sequence (P03372 whole entry, looked up, the tested form may be a part): as above
T1 sequence (Q92731 whole entry, looked up, the tested form may be a part): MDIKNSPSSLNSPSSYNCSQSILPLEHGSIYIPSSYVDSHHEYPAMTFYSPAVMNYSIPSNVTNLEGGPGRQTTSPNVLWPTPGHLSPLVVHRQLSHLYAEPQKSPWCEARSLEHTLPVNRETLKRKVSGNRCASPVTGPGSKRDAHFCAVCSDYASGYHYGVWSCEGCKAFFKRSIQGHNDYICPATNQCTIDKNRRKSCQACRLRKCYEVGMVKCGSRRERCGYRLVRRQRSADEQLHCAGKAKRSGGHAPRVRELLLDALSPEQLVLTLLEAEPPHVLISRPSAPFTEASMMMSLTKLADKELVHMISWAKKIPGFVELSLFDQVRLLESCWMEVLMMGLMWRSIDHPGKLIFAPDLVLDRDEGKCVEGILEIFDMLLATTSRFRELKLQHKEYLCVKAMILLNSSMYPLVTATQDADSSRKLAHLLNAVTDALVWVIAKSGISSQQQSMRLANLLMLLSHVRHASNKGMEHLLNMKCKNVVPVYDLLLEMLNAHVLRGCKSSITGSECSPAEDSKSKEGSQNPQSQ
human Constitutive Androstane Receptor (CAR), NR1I3 (gene 9970), sequence (Q14994 whole entry, looked up): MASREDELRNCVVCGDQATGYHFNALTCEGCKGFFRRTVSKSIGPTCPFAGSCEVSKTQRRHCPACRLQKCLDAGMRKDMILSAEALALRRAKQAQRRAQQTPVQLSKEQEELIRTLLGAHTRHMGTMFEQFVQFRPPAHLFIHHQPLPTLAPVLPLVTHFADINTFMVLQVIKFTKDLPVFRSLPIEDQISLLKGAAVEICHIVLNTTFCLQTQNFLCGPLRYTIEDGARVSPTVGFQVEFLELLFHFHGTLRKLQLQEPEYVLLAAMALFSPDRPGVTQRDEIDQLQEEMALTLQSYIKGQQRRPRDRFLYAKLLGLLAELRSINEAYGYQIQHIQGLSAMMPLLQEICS

`[O-]/[N+](=N\O)c1ccccc1`: the result in assay [1], in [2] and in assay [3] was inactive.

As for `CCCCCC1C(=O)CCC1CC(=O)OC` (configuration not stated), the half-maximal activity concentration (AC50) in assay [1] is 17.7 µM (active). Moreover, the molecule was called inactive in [2] and in [3].

For the molecule `CC(C)CCCC(C)(C)O`, the molecule was classed as inactive in assay [1], in assay [2], in assay [3] and in assay [4].

With `O=C(Nc1cccc(Cl)c1)OCC#CCCl`, in [5], the molecule was classed as inactive.

Take `O=c1cc(-c2ccc(O)cc2)oc2cc(O)cc(O)c12`: the concentration at half-maximal activity (AC50) in assay [1] was 12.9 µM (active).

In the case of `CC/C(=C(\c1ccccc1)c1ccc(OCCN(C)C)cc1)c1ccccc1`, in [1], the concentration at half-maximal activity (AC50) was 19.4 µM (active) and the molecule was called inactive.

Take `CCCc1ccc(O)cc1`: the molecule was called inactive in assay [1], in assay [5] and in assay [2]. The values for the AC50 in assay [3], in [6] and in assay [4] were 63.7 µM (active), 45.2 µM (active) and 43 µM (active), respectively.

Turning to `CN(C)CCC=C1c2ccccc2CCc2ccccc21`, the molecule was called inactive in assay [5].

Turning to `O=S1(=O)CC(Cl)(Cl)C(Cl)(Cl)C1`, the AC50 in assay [5] is 18.5 µM (active).

Regarding `NNC(=O)OCc1ccccc1`, the molecule was called inactive in [5].

As to `CCC(C)(C)c1cc(O)c(C(C)(C)CC)cc1O`, the outcome in [5] was inactive.

Take `O=C(c1ccc(OCCN2CCCCC2)cc1)c1c(-c2ccc(O)cc2)sc2cc(O)ccc12`: the figures for the AC50 in [7] and in assay [1] were 38.5 µM (active) and 25 µM (active), respectively. The outcome in assay [1] was inactive.

`C=CCOCC(O)CO` (configuration not stated): in [1], the concentration at half-maximal activity (AC50) was 1.33 µM (active).

With `CC(=O)CC(=O)N(C)C`, the result in [1], in assay [5], in assay [2], in assay [3], in [6] and in assay [4] was inactive.

For `O=C1OC2(c3ccc(O)cc3Oc3cc(O)ccc32)c2ccccc21`, the AC50 is 13.5 µM (active) in [1] and 9.78 µM (active) in [5]. Further, the outcome in [1], in [5], in [2] and in assay [3] was inactive.

In the case of `C=CC(=O)OCC(CO)(COC(=O)C=C)COC(=O)C=C`, the result in [5] was inactive.

As to `CCCCCCCCCCO[C@@H]1O[C@H](CO)[C@@H](O)[C@H](O)[C@H]1O`, the molecule was called inactive in assay [1], in assay [2], in [3] and in assay [4].

`CC(=O)C1C(=O)C=C(C)OC1=O` (configuration not stated): the result in assay [5], in assay [2], in assay [3] and in assay [6] was inactive.

Regarding `CCCCCCCCCCCCOCCOS(=O)(=O)O`, the AC50 in assay [5] is 22.8 µM (active). In addition, the molecule was classed as inactive in assay [2] and in assay [3].

As for `CC(C)(C)c1cccc(O)c1`, the outcome in assay [1], in assay [5], in [2], in [8] and in assay [9] was inactive. For the same molecule, in assay [3], the AC50 is 60.2 µM (active).

Consider `CCCCCC(=O)O[C@]1(C(C)=O)CC[C@H]2[C@@H]3CCC4=CC(=O)CC[C@]4(C)[C@H]3CC[C@@]21C`, for which the AC50 in assay [1] was 1.12 µM (active); in assay [4], 4.65 µM (active). The molecule was classed as inactive in assay [2] and in assay [6].

On to `N#CCCCC(C#N)CCC#N` (configuration not stated), for which the molecule was called inactive in assay [1].

`C[C@]12CC[C@@H]3c4ccc(O)cc4CC[C@H]3[C@@H]1CC[C@@H]2O`: the call in assay [7] was inactive. Besides, the concentration at half-maximal activity (AC50) in [10] was 4.96 µM (active).

For `CC1(C)CC(=O)CC(C)(C)N1`, the result in assay [1] was inactive.

Take `CC/C=C\CCOC(C)OCC` (configuration not stated): the outcome in [5] was inactive.

Take `O=C(O)c1cc2ccccc2cc1O`: the result in assay [5] was inactive.

With `Nc1cc([N+](=O)[O-])ccc1C(=O)O`, the outcome in assay [5] was inactive.

For the molecule `CN(C)c1ccc(C=O)cc1`, the outcome in assay [5] was inactive.

On to `OC[C@@H](O)[C@H](O)[C@@H](O)[C@@H](O)CO`, for which the outcome in [1], in [2] and in [3] was inactive.

For the molecule `C#C[C@]1(O)CC[C@H]2[C@@H]3CCc4cc(O)ccc4[C@H]3CC[C@@]21C`, the AC50 was 966 nM (active) and 80.5 nM (active) in assay [1]; 3.63 µM (active) in assay [10].

Turning to `CCC(C)(C)C1CCC(=O)CC1`, the molecule was called inactive in assay [8] and in assay [9].

For the molecule `CCCCCCOc1ccc(O)cc1`, the AC50 in assay [8] was 75.1 µM (active); in [9] it was 78.3 µM (active).

For the molecule `CC(=O)c1ccc(O)cc1`, the outcome in assay [2], in [3], in assay [6] and in [4] was inactive.

As for `COC(=O)c1ccc(C(=O)OC)cc1`, the outcome in assay [2], in assay [3], in assay [6] and in assay [4] was inactive.

For `CC(=O)c1ccc2ccccc2c1`, the outcome in assay [2], in assay [3] and in assay [6] was inactive. Besides, in [4], the AC50 was 31.6 µM (active).

`CC(=O)Nc1cc(S(=O)(=O)O)cc2cc(S(=O)(=O)O)c(N=Nc3ccccc3)c(O)c12`: the call in assay [2], in assay [3], in assay [6] and in [4] was inactive.

Take `CCCCCCCCCCOC(=O)c1ccccc1C(=O)OCCCCCCCC`: the call in [2], in assay [3], in [6], in [8], in assay [9] and in assay [4] was inactive.

As to `C=C(C)C(=O)OCCC(C)OC(=O)C(=C)C` (configuration not stated), the outcome in assay [2] and in assay [3] was inactive.

In the case of `C=CC(C)CCCC(C)(C)O` (configuration not stated), the molecule was called inactive in assay [2], in assay [3], in assay [6] and in assay [4].

Consider `FC(F)(F)c1ccc(Cl)c(Cl)c1`, for which, in assay [2], the concentration at half-maximal activity (AC50) is 12 µM (active). The result in [3], in assay [6], in assay [8], in assay [9] and in assay [4] was inactive.

For `C=CCCCCCCCCC(=O)OCC`, the molecule was classed as inactive in assay [2], in assay [3], in [6] and in [4].

Turning to `CC1COC(=O)O1` (configuration not stated), the molecule was classed as inactive in [2], in [3], in assay [6], in assay [8], in assay [9] and in assay [4].

Regarding `CNC(=C[N+](=O)[O-])NCCSCc1ccc(CN(C)C)o1`, the molecule was called inactive in assay [2], in assay [3], in assay [6] and in [4].

Regarding `CCC(C)COC(=O)CC(C)C` (configuration not stated), the molecule was classed as inactive in [2], in assay [3], in assay [6] and in assay [4].

`CCCCCCCCCCCCS`: the result in assay [2], in [3], in assay [6] and in [4] was inactive.

Consider `CC(O)CNCC(C)O` (configuration not stated), for which the concentration at half-maximal activity (AC50) in assay [2] is 18 µM (active). Further, the call in assay [3] was inactive.

For `CCC(C)(CCCC(C)C)OC(C)=O` (configuration not stated), the result in assay [2], in assay [3], in [6] and in assay [4] was inactive.

For `CCC(C)(C)C1CCC(OC)CC1` (configuration not stated), the molecule was classed as inactive in assay [2], in assay [3], in [6] and in assay [4].

On to `CCCO`, for which the outcome in assay [2], in assay [3], in assay [6] and in assay [4] was inactive.

`CC(C)N(c1ccccc1)C(C)C`: the outcome in assay [2], in assay [3], in assay [6] and in [4] was inactive.

In the case of `CCCCCCCCCCCCN1CCOCC1`, the molecule was called inactive in assay [2] and in assay [3]. Besides, the values for the AC50 in [6] and in assay [4] were 50 µM (active) and 68 µM (active), respectively.

For orientation: AC50 means the concentration giving half of the maximal activity seen.
